Screens as filed in PubChem BioAssay.
S2 tox: viability counter-screen for ATXN expression inhibitors. 0.49% of 400,000 active. AID 651635. Potency, µM (series often up to 56.7 µM), actives largely listed as cytotoxic. S2 cells (HEK-293 line with an ATXN2-luciferase reporter) viability, CellTiter-Fluor protease fluorescence, 24 h; note: nearly all actives have a fitted effect of over 40% in size
Apoferritin bind: candidate novel general anesthetic via apoferritin binding. Potency, µM (top dose mostly 77.5 µM), without a hit: at the top dose activity change, negative = displacement, usual class: inhibitors. 0.074% of 350,000 active. apoferritin/1-aminoanthracene competitive binding, fluorescence. P02791; note: % is set by controls: 0 for no effect and ±100 for the full control effect; nearly all actives have a fitted effect of over 20% in size
Target sequence (P02791 2-175 limits assumed): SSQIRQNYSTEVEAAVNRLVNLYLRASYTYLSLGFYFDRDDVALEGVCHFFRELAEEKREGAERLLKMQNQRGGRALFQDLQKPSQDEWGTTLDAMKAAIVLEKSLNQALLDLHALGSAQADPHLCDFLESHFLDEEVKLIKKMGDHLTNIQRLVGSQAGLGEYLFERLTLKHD
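Probe: 1-aminoanthracene (50% saturated, PBS). Protein: horse-spleen apoferritin, 10 uM. Incubation: 10 min, room temperature. Detection: 380 nm excitation, 535 nm emission. Analysis: normalized response, four-parameter Hill.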
ATXN2 expr inh: ATXN2 expression inhibition; AID 1745845; Potency, µM (top dose mostly 57 µM), without a hit: top-dose activity change, negative = inhibition, actives largely listed as inhibitors; 0.72% of 360,000 active; HEK-293 ATXN2-luciferase reporter, luminescence, 24 h; note: % is set by controls: 0 for no effect and ±100 for the full control effect; nearly all actives have a fitted effect of over 55% in size
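ATXN2-luciferase reporter cells (luciferase flanked by upstream and downstream ATXN2 gene portions) were treated 24 h at 37 °C with compounds at up to 57 uM. SteadyGlo luminescence gave expression; GF-AFC fluorescence gave viability.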
TGFb SMAD3 inh: TGF-b pathway inhibition; HepG2 CAGA-GFP TGF-b/SMAD3 reporter, GFP fluorescence, 18 h; TGF-beta stimulated, 500 pg/mL final; Potency, µM (titrated, usually from 46.1 µM), without a hit: top-dose activity, negative = inhibition, hits mostly inhibitors; 1.2% of 410,000 active; note: % is set by controls: 0 for no effect and ±100 for the full control effect; nearly all actives have a fitted effect of over 65% in size
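Smad-responsive CAGA-GFP expression was quantified in HEPG2 cells exposed to compounds and 500 pg/mL final TGF-beta for 18 h at 37 degrees C; unstimulated wells defined full inhibition.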
HepG2 tox: kills HepG2 cells in TGF-b inhibitor counter-screen; Potency, µM (doses to about 46.1 µM), for the others: at the highest dose activity change, negative = cytotoxicity, usual class: cytotoxic; HepG2 CAGA-GFP viability, ATP luminescence, 18 h; AID 588856; 0.76% of 410,000 active
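CellTiter-Glo luminescence gave cytotoxicity after 18 hours at 37 degrees C. The cells were HepG2 CAGA-GFP in 1% FBS DMEM, stimulated with 500 pg/mL TGF-beta after compound addition. %Activity was normalised to no-cell wells (complete cell-killing) and DMSO (no toxicity), and curves were fitted and classified.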
Active calls of the source: *; i = inactive; ? = inconclusive; . = no result shown; ! = repeats disagree; [ ] = remark or other dose. A selection: hits, their analogues and other compounds. The true share with any hit is near 2.4%. Calls come from the whole dose curve; as a rule, active = well fitted curve in the direction sought with a large enough effect; inconclusive = small, poorly fitted or top-dose-only effect, or another doubt; inactive = no such curve, though single readings can be large; an effect the other way counts as inactive or inconclusive. Potency is the fitted concentration of half-maximal effect.

SMILES	S2 tox	Apoferritin bind	ATXN2 expr inh	TGFb SMAD3 inh	HepG2 tox
CC(C)=CCC/C(C)=C/CNC(=O)CC1C[C@H](C(=O)N2CCOCC2)[C@@]2(C)c3[nH]c4ccccc4c3CCN2C1=O (stereo partly drawn)	.	.	?	?	-19%
CC(=O)Oc1ccc(N(C(C)=O)S(=O)(=O)c2ccc(C)cc2)c2ccccc12	?	.	27µM*	-30%	-36%
COc1ccc(-c2cn(Cc3ccc(C(=O)c4ccccc4)cc3)nn2)cc1	?	-23%	24%	10µM*	-30%
COc1cc(OC)cc(C2=Cc3ccc(OC)cc3C(CC(C)=O)N2c2ccc(C#CC3(O)CCCCC3)cc2)c1 (stereo not drawn)	?	.	-27%	.	.
Nc1nc(SCc2ccc(Cl)cc2)ns1	i	50µM*	53%	-5%	-1%
NCCCn1c(C(=O)c2cc(Cl)c(N)c(Cl)c2)c2ccc([N+](=O)[O-])cc2[n+]1[O-]	10µM*	.	?	?	-45%
O=C(O)c1cc2cccc([N+](=O)[O-])c2[nH]1	.	.	.	-15%	-3%
CCOc1ccc(CCN2C(=S)N([C@@H](Cc3ccc(O)cc3)CN3CCC[C@@H]3CN3C(=S)NC[C@@H]3Cc3ccccc3)C[C@@H]2CC(C)C)cc1	?	.	-3%	-9%	-22%
Clc1ccccc1C(c1ccccc1)(c1ccccc1)n1ccnc1	?	-6%	?	?	20µM*
O=S(=O)(/C=C/c1ccccc1)N1CCC(n2c(C3CCCO3)nc3cccnc32)CC1 (stereo not drawn)	i	.	.	.	.
O=C(NC(c1ccc(F)cc1)c1ccc2ccccc2n1)C1CCN(CCOc2ccc(Cl)cc2)CC1 (stereo not drawn)	14µM*	.	?	16µM*	-94%
CC1CCC(C(C)C)C(OC(=O)Cn2c(-c3ccc(Br)cc3)[n+](C)c3ccccc32)C1 (stereo not drawn)	?	-17%	?	13µM*	25µM*!
C=C/C(C)=C/CC1C(=C)CCC2C(C)(C(=O)O)CCCC12C (stereo not drawn)	i	-1%	4%	-14%	-16%
Cn1cc(C(=O)CCl)c2ccccc21	.	-1%	.	13µM*	16µM*
O=C(NCCN1CCC(n2c(=O)[nH]c3ccccc32)CC1)c1cccc(Cl)c1	i	.	-19%	.	.
Cc1cc(=O)oc2c(N)nccc12	35µM*	.	?	?	-112%
Cc1ccc(O)c(NC(=O)CCS(=O)(=O)c2nc(-c3cccs3)cc(C(F)(F)F)n2)c1	.	?	.	10µM*	13µM*
O=C(N/N=C/c1ccc(O)cc1O)/C(=C/c1ccccc1)CCO	?	5%	10µM*	?	-26%
Cc1cccc(NS(=O)(=O)c2cccc(C(=O)N3CCN(c4ccccn4)CC3)c2)c1	i	0%	-15%	?	0%
COc1ccc(/C=C/C(=O)c2ccc(O)cc2)cc1COc1ccc(F)cc1	i	?	?	?	16µM*
COc1ccccc1Cn1c(CNS(=O)(=O)c2ccc(CC(C)C)cc2)nc2cccnc21	.	4%	.	13µM*	-25%
COc1cccc(C(=O)NCC(c2ccc3c(c2)OCO3)N2CCN(C)CC2)c1 (stereo not drawn)	?	-12%	1%	-7%	-1%
Cc1ccc2cc(CNCc3cccc4ccccc34)c(N3CCC(O)CC3)nc2c1	i	.	.	.	.
CC(=O)Nc1ccc(/C=C/c2ccnc3ccccc23)cc1[N+](=O)[O-]	.	.	.	13%	-19%
ClC(=Nc1cccc2ccccc12)N(c1ccccc1)c1ccccc1	.	.	.	-18%	0%
SMILES	S2 tox	Apoferritin bind	ATXN2 expr inh	TGFb SMAD3 inh	HepG2 tox
O=C(CCn1cnc2ccccc2c1=O)Nc1cccc(Cl)c1Cl	0.16µM*	-2%	.	-14%	1%
CC(C)N1CCN(Cc2ccc(OCc3ccccc3)cc2)CC1CCO (stereo not drawn)	i	-19%	.	-24%	2µM*
O=C(Nc1ccc(F)cc1F)N1CCN(c2ccc(Cl)c(Cl)c2)CC1	?	-4%	20µM*	?	-39%
Cc1ccccc1NC(=O)C(=Cc1ccc(C(=O)O)cc1)C(=O)Nc1ccccc1C	?	-5%	11µM*	?	-36%
CO[C@@H]1COC(=O)CC=C[C@@H](C)[C@@H]2C=C[C@@H](O)[C@@H](COC(=O)C/C=C\[C@H]1C)O2	.	-13%[15.3 µM]	.	.	.
CC(C)=CCc1c2c(c3occ(-c4ccc(O)cc4)c(=O)c3c1O)C=CC(C)(C)O2	.	?	?	7.9µM*	10µM*
CC(C)OC(=O)[C@H](C)N[P@](=O)(OC[C@H]1O[C@@H](n2ccc(=O)[nH]c2=O)[C@](C)(F)[C@H]1O)Oc1ccccc1	.	.	-7%	.	.
Cc1cccc(OCC(=O)OCc2cc(=O)n3nc(C4CCCCC4)sc3n2)c1	i	16µM*	10%	2%	11%
Cc1ccc2c(c1)-c1c(cnn1CC(=O)N1CCN(c3ccccc3F)CC1)CO2	i	-1%	8%	-53%	-9%
Cc1cc(C)c2ccc(NN)nc2c1O	?	-11%	-27%	-28%	-4%
COc1cc(C(=O)Oc2ccc3ccc(O)cc3c2)cc(OC)c1OC	i	-14%	.	?	22µM*
CCCC(=O)NC(c1ccc(OC)cc1)c1ccc2cccnc2c1O (stereo not drawn)	.	-18%	1.9µM*	?	-9%
Brc1cnc2nc(SCc3nc4ccccc4[nH]3)[nH]c2c1	i	-12%	24µM*	-37%	-71%
CC(C)c1ccc(/C=C/c2[nH]c(=O)[nH]c(=O)c2[N+](=O)[O-])cc1	i	-9%	.	?	16µM*
Cc1c(C(=O)N(C)Cc2nccs2)sc2ncnc(NCC3CCCO3)c12 (stereo not drawn)	i	.	.	.	.
NC(=O)c1csc(CCNC(=O)c2ccccc2)n1	i	.	.	0%	-1%
Cc1cc(-c2ncc(CC(=O)Nc3ccc(-c4cnccn4)cn3)cc2C)ccn1	.	.	-18%	.	.
O=[N+]([O-])c1ccc(/C=C2\C=C(C(O)c3ccc([N+](=O)[O-])cc3)c3ccccc32)cc1 (stereo not drawn)	.	.	.	7.1µM*	-21%
CC(C)c1c(C(=O)NCCN2CCOCC2)cnn1-c1nccc(-c2cccs2)n1	i	.	.	.	.
CCOC(=O)C1=C(C)NC(C)=C(C(=O)OCC)C1c1ccccc1/C=C/C(=O)OC(C)(C)C	?	.	35µM*	.	.
Fc1ccc(CSc2nc3ncc(Br)cc3[nH]2)cc1	i	-9%	23%	-7%	-17%
